These results are taken from PubChem BioAssay (NCI).

Structures are written as SMILES. Compounds without any hit were thinned out: in the full panel of roughly 83,000, 20% have a hit.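 Results are percent growth after 48 hours of single-concentration exposure. 100 means growth as in untreated cells, lower positive values show inhibition; negative values down to -100 show cell death.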 Values without a mark were called inactive. Activity calls are given as the source filed them. The calls were made as follows: active = growth percent below 10; inactive = the rest.

Common to all, as to test: NCI-60 one-dose screen, 48 h (100 = growth as untreated, 0 = no growth, -100 = all killed)
What all share (settings): 10 µM

Assay [1] relates to SK-MEL-2 melanoma.
Assay [2] deals with EKVX NSCLC.
In assay [3] the test system is SN12C renal.
The test system of assay [4] is UO-31 renal.
Assay [5] deals with TK-10 renal.
Assay [6] concerns ACHN renal.
Assay [7] concerns CAKI-1 renal.
Assay [8] relates to A498 renal.
Assay [9] concerns CCRF-CEM leukemia.
The subject of assay [10] is MOLT-4 leukemia.

Regarding `Cn1c(N)c(N=Cc2ccccc2)c(=O)n(C)c1=O`, the growth in assay [1] was 97.1%; in assay [2] it was 100%; in assay [3] it was 104%; in [4], 81.5%; in assay [5] it was 117%; in assay [6], 104%. The growth is 98% in assay [7], 116% in assay [8], 112% in assay [9] and 99.4% in assay [10].

Regarding `NC(=O)C12C(=O)NC(=O)C1(C(=O)O)C21CCCC1` (stereo not given), the growth in assay [1] is 108%; in assay [2] it was 106%; in assay [3], 101%; in [4], 75.8%; in assay [5], 111%; in assay [6] it was 112%. For the same molecule, the growth in assay [7] is 112%; in [8] it was 114%; in assay [9], 96.9%; in assay [10] it was 97.2%.

For the molecule `COC1OC2COC(c3ccccc3)OC2C(=O)C1NC(=O)c1ccccc1` (stereo not given), the growth in assay [1] is 94%; in assay [2], 79.5%; in [3] it was 96.7%; in [4] it was 72.5%; in assay [5] it was 108%; in assay [6], 98.9%. Moreover, the growth was 88.9% in [7], 116% in assay [8], 97.7% in assay [9] and 110% in [10].

For the molecule `CC(C)CCN(CCCNc1c2c(nc3cc(Cl)ccc13)CCCC2)CCC(C)C`, the growth in [1] was 103%; in assay [2], 54.4%; in assay [3] it was 71.6%; in assay [4] it was 27.2%; in assay [5], 78.1%; in assay [6], 92.4%. For the same molecule, the growth in [7] was 56.5%; in [8], 59%; in assay [9], 61.6%; in [10], 47%.

As for `Cc1cn(C(=O)/C(Cl)=C(/Cl)C(=O)O)c2ccccc12`, the growth in assay [1] is 105%; in assay [2], 81.7%; in assay [3], 97.6%; in assay [4] it was 59.1%; in assay [5], 127%; in assay [6] it was 97.8%. The growth in assay [7] is 97.9%; in assay [8], 124%; in assay [9], 37.2%; in assay [10], 103%.

Turning to `C=CCn1ccc(=O)nc1SC`, the growth was 107% in [1]; 104% in assay [2]; 104% in [3]; 89% in assay [4]; 101% in assay [5]; 108% in assay [6]. The growth in assay [7] was 106%; in assay [8], 104%; in assay [9], 104%; in assay [10], 100%.

For `COc1ccccc1Cn1cc2c(c1-c1ccccc1)CCc1cnoc1-2`, the growth in [1] is 49.2%; in assay [2], 46.3%; in assay [3] it was 50.2%; in [4], 34.1%; in assay [5] it was 81.4%; in assay [6] it was 49.3%. The growth was 4.31% (active) in assay [7], 43.2% in assay [8], 30.5% in [9] and 38.8% in [10].

`COc1ccc(C(=O)n2nc(CC(=O)NCc3ccccc3)nc2N)cc1`: the growth in [1] is 97.5%; in assay [2] it was 113%; in [3] it was 92.5%; in assay [4], 82.9%; in assay [5], 103%; in [6], 117%. The growth in assay [7] was 110%; in [8], 110%; in assay [9], 104%; in assay [10], 89.8%.

Consider `CCOC(=O)c1c(O)c2cc(-c3ccccc3)nc(OCC)c2c(=O)n1C`, for which the growth in [1] is 87.9%; in [2] it was 96%; in assay [3], 98.7%; in [4], 79.6%; in [5], 123%; in [6] it was 98.3%. Also, the growth is 97.3% in assay [7], 90.3% in assay [8], 56% in [9] and 107% in [10].

`O=C(CCc1ccccc1)N1CCN(C(=O)CCc2ccccc2)CC1`: the growth in assay [1] was 104%; in assay [2], 115%; in [3] it was 96.9%; in assay [4] it was 60.1%; in assay [5], 111%; in assay [6], 104%. The growth in [7] was 95.1%; in [8], 152%; in assay [9], 88.2%.

As to `CCSc1nc2c([nH]1)c(=O)n(C)c(=S)n2C`, the growth is 111% in [1]; 95.5% in assay [2]; 107% in assay [3]; 98.2% in assay [4]; 101% in assay [5]; 102% in [6]. Also, the growth in assay [7] was 100%; in assay [8], 108%; in assay [9], 100%; in [10], 108%.

Turning to `O=C(Nc1cccc([N+](=O)[O-])c1)NN1CCCCCC1`, the growth is 105% in [1]; 81.3% in assay [2]; 96.5% in [3]; 92.5% in assay [4]; 105% in assay [5]; 94.6% in assay [6]. Moreover, the growth was 96.2% in assay [7], 77.3% in [8], 86.1% in [9] and 106% in assay [10].

For the molecule `Cc1ccc(S(=O)(=O)N2CCc3ccccc3CC2)cc1`, the growth in assay [1] is 80.9%; in assay [2], 22%; in assay [3], 85.3%; in assay [4] it was 70.2%; in assay [5], 74.2%; in assay [6] it was 85.5%. Also, the values for the growth in assay [7], in assay [8] and in assay [10] were 78.7%, 87.4% and 80.5%, respectively.

Take `CCOC(=O)c1cc2c(n1Cc1cc(OC)cc(OC)c1)-c1oncc1CC2`: the growth in [1] was 26.7%; in assay [2] it was 34.5%; in [3] it was 40.9%; in assay [4] it was 19.4%; in [5] it was 53.2%; in assay [6] it was 47.1%. Besides, the growth in assay [7] is 29.2%; in assay [9] it was 13.2%; in assay [10] it was 23.6%.

Take `COc1ccc(Cn2cc3c(c2-c2ccccc2)CC(C)(C)c2cnoc2-3)cc1`: the growth is 53% in assay [1]; 38.7% in [2]; 50.6% in assay [3]; 43.9% in assay [4]; 75% in [5]; 53.9% in assay [6]. The growth in assay [7] was 6.85% (active); in assay [8], 49.4%; in [9], 22.7%; in assay [10], 40%.

In the case of `COc1cc([C@@H]2c3cc4c(cc3[C@H](SC(=N)N)[C@H]3COC(=O)[C@H]23)OCO4)cc(OC)c1OC`, the growth in [1] is 30.8%; in assay [2], 33.2%; in assay [3], 27.3%; in assay [4], 29.3%; in [5] it was 72.4%; in [6] it was 26.3%. Moreover, the growth in assay [7] is 5.13% (active); in [8] it was 48.2%; in assay [9], 4.96% (active); in assay [10], 26%.

As for `COc1ccc(-c2n/c(=C\c3c(O)[nH]c4ccccc34)cc3c2=Nc2ccccc2-3)cc1`, the growth in assay [1] was 84.5%; in assay [2], 72.4%; in assay [3] it was 91.6%; in assay [4], 58.3%; in assay [5], 97.5%; in [6] it was 98.7%. The growth in [7] is 71.6%; in [8], 56.2%; in assay [10] it was 2.65% (active).

In the case of `COc1ccc(NC(=O)CCn2cnc3c(cc(-c4ccccc4)n3-c3ccccc3)c2=O)cc1`, the growth in [1] is 104%; in [2], 85.8%; in assay [3] it was 85.1%; in assay [4], 88.8%; in [6], 82%; in [7], 78.3%. Further, the growth was 108% in assay [8] and 93.3% in [9].

For the molecule `COc1cc(-c2nc(-c3nnc(-c4cccnc4)o3)c3ccccn23)cc(OC)c1OC`, the growth was 111% in assay [1]; 106% in [2]; 99.6% in [3]; 74.9% in [4]; 109% in [5]; 99% in [6]. Also, the growth is 104% in [7], 83% in assay [8] and 93.7% in assay [10].

With `COc1cc(/C=C/C(=O)c2cc(-c3ccc(C(F)(F)F)cc3)ccc2O)cc(OC)c1OC`, the growth in assay [1] was 70.1%; in assay [2], 61.2%; in assay [3], 66.7%; in [4], 46.7%; in assay [5], 98%; in [6], 68.4%. Moreover, the growth in [7] is 47.2%; in [8] it was 82.6%; in assay [9], 7.45% (active); in assay [10], 15.5%.

Consider `CCCCCN(CCCCC)C(C)C(O)c1ccc2cc(Cl)c3ccccc3c2c1` (stereo not given), for which the growth was 87% in assay [1]; 102% in assay [2]; 89.6% in assay [3]; 70.6% in assay [4]; 94.8% in [5]; 102% in assay [6]. The growth was 87.4% in assay [7], 83.1% in assay [8], 92.2% in assay [9] and 98.6% in assay [10].

Consider `COc1ccc(/C=C(\c2cc(OC)c(OC)c(OC)c2)c2nnc(-c3cccs3)o2)cc1`, for which the growth is 81.9% in [1]; 78.6% in assay [2]; 84.6% in [3]; 89.3% in assay [4]; 75.5% in [5]; 75.3% in [6]. Besides, the growth in assay [7] was 66.3%; in [8] it was 71.4%; in assay [10], 87.6%.

In the case of `COc1ccccc1CNCCCN1C(=O)c2ccc3c4c(ccc(c24)C1=O)C(=O)N(CCCNCCNCCCN)C3=O`, the growth is 24.9% in [1]; 37.9% in assay [2]; 1.16% (active) in [3]; 77.3% in assay [4]; 60.6% in assay [5]; 51.5% in [6]. The growth is 87.8% in assay [7], 60.9% in [8] and 1.36% (active) in assay [10].

In the case of `CC(=O)Oc1ccc(C2=Cc3ccc(OC(C)=O)cc3OC2C)cc1` (stereo not given), the growth is 61% in [1]; 56.7% in assay [2]; 66.9% in assay [3]; 18.6% in assay [4]; 82.7% in assay [5]; 10% in assay [6]. Besides, the growth is 43.6% in assay [7], 82.6% in assay [8], 24.3% in assay [9] and 36.7% in [10].

`COc1cc(/C=C/C(=O)c2cc(-c3ccccc3)ccc2O)cc(OC)c1OC`: the growth is 77.2% in [1]; 54% in assay [2]; 76.2% in assay [3]; 53.4% in assay [4]; 105% in assay [5]; 77.3% in assay [6]. The growth is 61.6% in assay [7], 74.3% in assay [8], 8.52% (active) in assay [9] and 28% in assay [10].

Regarding `Cc1ccc(NS(=O)(=O)c2ccccc2)c(NS(=O)(=O)c2ccccc2)c1`, the growth in [1] was 98.6%; in assay [2], 93.8%; in assay [3], 90.4%; in assay [4] it was 69.4%; in assay [5], 112%; in assay [6], 94.3%. The growth was 93.2% in [7], 115% in assay [8], 96% in assay [9] and 105% in [10].

Consider `Cn1c(=O)c2[nH]c(C(O)c3ccc(Cl)cc3)nc2n(C)c1=O` (stereo not given), for which the growth is 96.4% in assay [1]; 98.7% in [2]; 89.8% in assay [3]; 82.3% in assay [4]; 108% in assay [5]; 103% in assay [6]. In addition, the growth in assay [7] was 105%; in assay [8], 95.1%; in [9] it was 99.3%; in [10], 103%.

As for `COc1cc(-c2n/c(=C\c3c(O)[nH]c4ccccc34)cc3c2=Nc2ccccc2-3)cc(OC)c1OC`, the growth in assay [1] was 35.6%; in assay [2], 45.8%; in [3] it was 34.3%; in assay [4], 33.9%; in assay [5], 57.9%; in [6] it was 37.2%. The growth was 29.5% in assay [7], -16.3% (active) in assay [8] and -13.5% (active) in assay [10].

On to `CCOC(=O)c1cc2c(n1Cc1ccccc1)-c1oncc1CC2`, for which the growth in [1] is 85.7%; in assay [2], 77%; in assay [3], 98.6%; in assay [4] it was 25.4%; in assay [5], 101%; in [6], 82.1%. Moreover, the growth in [7] is 36.5%; in [8], 48.4%; in [9], 53.1%; in [10], 25.2%.
